In PubChem BioAssay (EPA / NIEHS) one finds outcome and AC50 data, which are given here for 25 compounds.

Records with an inconclusive call do not appear. Active and inactive are the calls of the source. Rule for the calls: active = hit-call score of the fitted dose curve at least 0.9, where 1 is the maximum; inconclusive = response in the unintended direction; inactive = score below 0.9.

D(1A) dopamine receptor (Homo sapiens), sequence (P21728 whole entry, looked up): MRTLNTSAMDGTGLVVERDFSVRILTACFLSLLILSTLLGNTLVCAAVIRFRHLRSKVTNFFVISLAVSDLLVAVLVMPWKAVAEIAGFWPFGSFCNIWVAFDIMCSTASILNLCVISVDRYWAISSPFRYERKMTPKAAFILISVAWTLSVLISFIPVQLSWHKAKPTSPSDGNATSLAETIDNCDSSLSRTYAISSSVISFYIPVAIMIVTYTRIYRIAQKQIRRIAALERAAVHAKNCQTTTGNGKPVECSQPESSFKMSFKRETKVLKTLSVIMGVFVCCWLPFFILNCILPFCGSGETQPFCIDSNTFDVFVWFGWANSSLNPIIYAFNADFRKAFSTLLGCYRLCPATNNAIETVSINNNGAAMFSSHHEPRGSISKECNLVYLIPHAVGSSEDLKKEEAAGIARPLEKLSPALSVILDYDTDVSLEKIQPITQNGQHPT
sheep Cyclooxygenase-1 (Cox1), PTGS1 (gene 443551), sequence (P05979 whole entry, looked up): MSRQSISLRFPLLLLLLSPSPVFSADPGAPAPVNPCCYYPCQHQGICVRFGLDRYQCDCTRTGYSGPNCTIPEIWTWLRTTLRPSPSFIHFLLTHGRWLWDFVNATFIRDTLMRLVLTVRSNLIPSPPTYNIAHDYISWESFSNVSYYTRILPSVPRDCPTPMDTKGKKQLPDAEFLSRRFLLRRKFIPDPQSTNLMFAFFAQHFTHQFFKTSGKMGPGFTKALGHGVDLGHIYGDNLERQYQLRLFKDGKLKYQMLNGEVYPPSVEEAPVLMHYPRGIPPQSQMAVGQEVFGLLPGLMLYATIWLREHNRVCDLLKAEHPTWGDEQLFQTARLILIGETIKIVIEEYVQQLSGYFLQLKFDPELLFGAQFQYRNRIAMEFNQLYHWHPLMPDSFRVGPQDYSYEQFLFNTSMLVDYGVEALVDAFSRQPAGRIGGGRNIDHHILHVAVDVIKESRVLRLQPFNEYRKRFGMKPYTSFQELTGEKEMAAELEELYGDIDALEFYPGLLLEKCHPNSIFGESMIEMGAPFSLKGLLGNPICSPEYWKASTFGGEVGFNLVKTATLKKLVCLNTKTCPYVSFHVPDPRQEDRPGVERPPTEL
human Adenosine A2a Receptor (AdoRA2a), ADORA2A (gene 135), sequence (P29274 whole entry, looked up): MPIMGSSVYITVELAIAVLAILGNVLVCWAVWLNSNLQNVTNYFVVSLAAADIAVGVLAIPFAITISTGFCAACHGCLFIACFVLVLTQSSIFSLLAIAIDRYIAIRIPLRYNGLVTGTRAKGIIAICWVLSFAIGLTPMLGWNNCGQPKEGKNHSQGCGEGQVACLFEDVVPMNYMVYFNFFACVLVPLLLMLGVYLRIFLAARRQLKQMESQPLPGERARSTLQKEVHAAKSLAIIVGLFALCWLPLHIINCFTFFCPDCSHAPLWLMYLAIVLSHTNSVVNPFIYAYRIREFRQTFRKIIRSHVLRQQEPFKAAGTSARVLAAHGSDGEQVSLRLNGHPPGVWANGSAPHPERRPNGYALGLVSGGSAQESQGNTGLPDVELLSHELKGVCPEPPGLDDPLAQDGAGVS

The target of one assay is human Vascular Endothelial Growth Factor Receptor 1 (VEGFR1), FLT1 (gene 2321) (UniProt P17948). The experiment in a line: NVS_ENZ_hVEGFR1: NovaScreen (NVS) Enzymatic Assay for human Vascular Endothelial Growth Factor Receptor 1 (VEGFR1) (AID 2283226). The procedure: NVS_ENZ_hVEGFR1 is a biochemical, single-readout assay that uses extracted gene-proteins in a cell-free assay. Measurements were taken 1 hour after chemical dosing in a 384-well plate.NVS_ENZ_hVEGFR1 is one of one assay component(s) measured or calculated from the NVS_ENZ_hVEGFR1 assay. It is designed to make measurements of enzyme activity, a form of enzyme reporter, as detected with fluorescence intensity signals by Fluorescence and electrophoretic mobility shift technology.Data from the assay component NVS_ENZ_hVEGFR1 was analyzed into 1 assay endpoint. This assay endpoint, NVS_ENZ_hVEGFR1, was analyzed in the positive analysis fitting direction relative to DMSO as the negative control and baseline of activity. Using a type of enzyme reporter, loss-of-signal activity can be used to understand changes in the enzymatic activity as they relate to the gene FLT1. Furthermore, this assay endpoint can be referred to as a primary readout, because this assay has produced multiple assay endpoints where this one serves a enzymatic activity function. To generalize the intended target to other relatable targets, this assay endpoint is annotated to the kinase intended target family, where the subfamily is receptor tyrosine kinase.
human Vascular Endothelial Growth Factor Receptor 1 (VEGFR1), FLT1 (gene 2321), sequence (P17948 whole entry, looked up): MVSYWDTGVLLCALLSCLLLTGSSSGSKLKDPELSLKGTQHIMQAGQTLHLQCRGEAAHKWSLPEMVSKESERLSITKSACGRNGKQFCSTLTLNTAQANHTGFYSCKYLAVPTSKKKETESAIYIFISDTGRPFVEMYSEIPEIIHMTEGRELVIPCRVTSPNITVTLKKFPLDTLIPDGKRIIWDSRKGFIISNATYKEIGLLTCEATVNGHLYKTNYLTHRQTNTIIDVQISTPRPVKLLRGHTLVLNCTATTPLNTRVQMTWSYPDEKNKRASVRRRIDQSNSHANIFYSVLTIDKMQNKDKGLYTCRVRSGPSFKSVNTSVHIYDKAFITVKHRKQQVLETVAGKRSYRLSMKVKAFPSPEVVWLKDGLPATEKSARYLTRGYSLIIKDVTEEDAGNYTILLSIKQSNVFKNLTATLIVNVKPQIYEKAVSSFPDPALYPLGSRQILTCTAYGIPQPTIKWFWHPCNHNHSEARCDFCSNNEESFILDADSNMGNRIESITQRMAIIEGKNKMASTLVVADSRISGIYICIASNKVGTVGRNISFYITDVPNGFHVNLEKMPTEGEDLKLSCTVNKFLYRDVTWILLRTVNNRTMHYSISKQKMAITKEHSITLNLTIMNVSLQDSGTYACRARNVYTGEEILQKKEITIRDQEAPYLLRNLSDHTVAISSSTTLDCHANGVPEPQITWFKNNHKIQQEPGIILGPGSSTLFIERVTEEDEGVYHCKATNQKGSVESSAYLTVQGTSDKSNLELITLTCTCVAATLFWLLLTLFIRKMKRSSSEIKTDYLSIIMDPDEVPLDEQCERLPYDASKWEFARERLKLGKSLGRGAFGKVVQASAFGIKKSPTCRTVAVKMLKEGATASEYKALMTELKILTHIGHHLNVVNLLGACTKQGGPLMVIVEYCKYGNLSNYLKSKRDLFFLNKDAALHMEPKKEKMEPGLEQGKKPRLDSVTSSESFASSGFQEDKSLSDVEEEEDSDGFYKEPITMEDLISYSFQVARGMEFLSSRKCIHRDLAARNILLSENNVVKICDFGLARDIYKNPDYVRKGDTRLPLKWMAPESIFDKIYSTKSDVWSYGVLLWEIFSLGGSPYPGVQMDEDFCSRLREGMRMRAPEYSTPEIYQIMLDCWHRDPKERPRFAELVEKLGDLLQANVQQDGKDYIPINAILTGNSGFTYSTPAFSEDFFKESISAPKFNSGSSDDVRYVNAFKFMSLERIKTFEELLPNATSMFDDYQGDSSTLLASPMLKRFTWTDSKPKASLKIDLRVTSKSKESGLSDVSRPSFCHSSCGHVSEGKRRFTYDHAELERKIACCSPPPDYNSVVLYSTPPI
Binding assays used specific radioligands (tritiated, iodinated) with non-radioactive competitive displacement ligands in agonist or antagonist protocols (as indicated) and various reference compounds and inhibitors to titrate specific binding to receptors and transporters. Most enzyme assays (CYPs, kinases, phosphatases, proteases, HDACs) used recombinant protein and specific substrates (fluorescence mostly, some colorimetric and radioactive) and inhibitors, followed by a biochemical separation of substrate and product. All assays for the biochemical HTS were initially run in duplicate at a single concentration (10 uM for CYP450 assays and 25 uM for all others). […] Each assay was run with positive and negative controls, and concurrent controls on every plate. […]
As to `CCCCCCCCCCCCCCCC[N+](C)(C)CC`, the compound was classed as inactive.

As to `CCCOC(=O)CCCCC(=O)OCCC`, the AC50 is 42.3 µM (active).

Consider `CNC(=S)N(C)C`, for which the call was inactive.

The next assay addresses sheep Cyclooxygenase-1 (Cox1), PTGS1 (gene 443551) (UniProt P05979). Kind of assay: NVS_ENZ_oCOX1: NovaScreen (NVS) Enzymatic Assay for sheep Cyclooxygenase-1 (Cox1) (AID 2283239).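 Note: actives reduce cyclooxygenase activity so potencies are for inhibitors.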 The procedure: NVS_ENZ_oCOX1 is a biochemical, single-readout assay that uses extracted gene-proteins from Ovine seminal vesicles in a tissue-based cell-free assay. Measurements were taken 0.66 hour after chemical dosing in a 96-well plate.NVS_ENZ_oCOX1 is one of one assay component(s) measured or calculated from the NVS_ENZ_oCOX1 assay. It is designed to make measurements of enzyme activity, a form of enzyme reporter, as detected with absorbance signals by Colorimetric technology.Data from the assay component NVS_ENZ_oCOX1 was analyzed into 1 assay endpoint. This assay endpoint, NVS_ENZ_oCOX1, was analyzed in the positive analysis fitting direction relative to DMSO as the negative control and baseline of activity. Using a type of enzyme reporter, loss-of-signal activity can be used to understand changes in the enzymatic activity as they relate to the gene PTGS1. Furthermore, this assay endpoint can be referred to as a primary readout, because this assay has produced multiple assay endpoints where this one serves a enzymatic activity function. To generalize the intended target to other relatable targets, this assay endpoint is annotated to the oxidoreductase intended target family, where the subfamily is cyclooxygenase.
Binding assays used specific radioligands (tritiated, iodinated) with non-radioactive competitive displacement ligands in agonist or antagonist protocols (as indicated) and various reference compounds and inhibitors to titrate specific binding to receptors and transporters. Most enzyme assays (CYPs, kinases, phosphatases, proteases, HDACs) used recombinant protein and specific substrates (fluorescence mostly, some colorimetric and radioactive) and inhibitors, followed by a biochemical separation of substrate and product. All assays for the biochemical HTS were initially run in duplicate at a single concentration (10 uM for CYP450 assays and 25 uM for all others). […] Each assay was run with positive and negative controls, and concurrent controls on every plate. The follow-up (secondary) screen tested active chemical-pairs in concentration series, as well as a few additional assays not tested in the primary screen, some selected negative inactives, and several cases re-run in the concentration series for confirmatory purposes.
As to `CC(CC=O)CCCC(C)(C)O` (stereo not given), the call was inactive.

Take `CCO[Si](CCCN=C=O)(OCC)OCC`: the compound was called inactive.

Turning to `c1ccc2c(c1)ccc1cc3c(ccc4ccccc43)cc12`, the AC50 is 22.5 µM (active).

In the case of `c1ccc(-c2ccccn2)nc1`, the result was inactive.

On to `C#CC1(O)CC[C@H]2[C@@H]3CCC4=CCCC[C@@H]4[C@H]3CC[C@@]21C` (stereo not given in full), for which the AC50 was 43.8 µM (active).

As for `C/C=C\C/C=C/CCCCCCCCOC(C)=O`, the AC50 was 25 µM (active).

As for `COc1ccc2nc(N)sc2c1`, the AC50 was 14.9 µM (active).

For the compound `N#[N+]c1ccc2c(S(=O)(=O)[O-])cccc2c1O`, the AC50 was 5.62 µM (active).

The next assay concerns the target human Adenosine A2a Receptor (AdoRA2a), ADORA2A (gene 135) (UniProt P29274). The experiment in a line: NVS_GPCR_hAdoRA2a: NovaScreen (NVS) G Protein-Coupled Receptor Assay for human Adenosine A2a Receptor (AdoRA2a) (AID 2283256). The essentials:
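Compounds screened in duplicate at 25 uM, with actives followed up in concentration series, for displacement of a radioligand from HEK293-derived receptor protein. Bound counts read by filter scintillation at 1.5 hours, DMSO as baseline.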
For `CCCCCCCCCCCCCCCC[N+](C)(C)CC`, the half-maximal activity concentration (AC50) is 44.2 µM (active).

As to `C1=CCCC1`, the result was inactive.

Consider `COCc1c(C(C)C)nc(C(C)C)c(/C=C/[C@@H](O)C[C@@H](O)CC(=O)O)c1-c1ccc(F)cc1`, for which the compound was called inactive.

Turning to `CC(C)c1ccc(C=O)cc1`, the compound was classed as inactive.

As to `O=c1c2ccccc2oc2ccccc12`, the call was inactive.

The next assay concerns the target D(1A) dopamine receptor (Homo sapiens) (UniProt P21728). The experiment in a line: NVS_GPCR_hDRD1: NovaScreen (NVS) G Protein-Coupled Receptor Assay for human Dopamine Receptor D1 (DRD1) (AID 2283269). An outline of the steps:
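Radioligand displacement binding on membranes/protein extracted from HEK293 expressing human D1, cell-free; read 1 h after dosing by filter-based scintillation counting. Primary screen in duplicate at 25 uM, actives followed up in concentration series; signal loss versus DMSO baseline.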
Turning to `C=CC(=O)OCC(Br)CBr` (stereo not given), the call was inactive.

As to `CCOc1nc(F)cc2nc(S(=O)(=O)Nc3c(Cl)cccc3C(=O)OC)nn12`, the half-maximal activity concentration (AC50) was 25 µM (active).

With `C#CC1(O)CC[C@H]2[C@@H]3CCC4=CCCC[C@@H]4[C@H]3CC[C@@]21C` (stereo not given in full), the outcome was inactive.

On to `CCCCCCCCCCCCCCCC[N+](C)(C)CC`, for which the AC50 is 1.95 µM (active).

Turning to `CCCCC/C=C\C/C=C\CCCCCCCC(=O)OC`, the AC50 was 45.1 µM (active).

Consider `C1=CCCC1`, for which the compound was classed as inactive.

In the case of `CCC(CC)C(=O)O`, the call was inactive.

Regarding `CCCC(C)CCC(C)=O` (stereo not given), the compound was called inactive.

For another assay, the target named is human Thromboxane A2 Receptor (TXA2), TBXA2R (gene 6915) (UniProt P21731). Kind of assay: NVS_GPCR_hTXA2: NovaScreen (NVS) G Protein-Coupled Receptor Assay for human Thromboxane A2 Receptor (TXA2) (AID 2283282).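 Note: actives reduce bound radioligand signal relative to DMSO baseline.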 The essentials: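 Filter scintillation counting of bound radioligand, human platelet protein, 1 h exposure. Single-concentration duplicates (25 uM) first, concentration-response follow-up for actives. Binding loss scored against DMSO baseline.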
human Thromboxane A2 Receptor (TXA2), TBXA2R (gene 6915), sequence (P21731 whole entry, looked up): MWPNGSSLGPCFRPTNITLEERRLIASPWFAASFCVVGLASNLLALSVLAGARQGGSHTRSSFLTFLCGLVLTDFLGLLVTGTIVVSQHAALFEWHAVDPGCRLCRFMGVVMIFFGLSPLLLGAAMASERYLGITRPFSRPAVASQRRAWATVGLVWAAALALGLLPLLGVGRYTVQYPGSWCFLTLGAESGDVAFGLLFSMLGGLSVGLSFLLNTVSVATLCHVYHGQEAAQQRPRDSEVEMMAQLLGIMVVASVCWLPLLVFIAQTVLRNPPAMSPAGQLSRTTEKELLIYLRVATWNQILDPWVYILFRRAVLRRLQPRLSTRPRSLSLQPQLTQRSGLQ
As to `CCCCCCCCc1ccc(Nc2ccc(CCCCCCCC)cc2)cc1`, the outcome was inactive.

Take `C=COCCCC`: the AC50 is 25 µM (active).

Take `CCCCC/C=C\C/C=C\CCCCCCCC(=O)OC`: the AC50 was 25 µM (active).

For `S=C(NC1CCCCC1)NC1CCCCC1`, the AC50 is 1.56 µM (active).

On to `Cc1ccc(C2OC[C@@H]3OC(c4ccc(C)cc4)O[C@H]([C@H](O)CO)[C@@H]3O2)cc1` (stereo not given in full), for which the compound was called inactive.

For the compound `Cc1ccc(N)c([N+](=O)[O-])c1`, the compound was called inactive.

As usually defined, the AC50 is the concentration at which the activity in the assay is half-maximal.
